Assay outcomes: PubChem, National Center for Advancing Translational Sciences (NCATS)
ATXN2 expr inh: ATXN2 expression inhibition | HEK-293 ATXN2-luciferase reporter, luminescence, 24 h | Potency, µM (series often up to 57 µM), hits mostly inhibitors | hit rate 0.72% among 360,000; also: nearly all actives have a fitted effect of over 55% in size
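ATXN2-luciferase reporter cells (luciferase flanked by upstream and downstream ATXN2 gene portions) were treated 24 h at 37 °C with compounds at up to 57 uM. SteadyGlo luminescence gave expression; GF-AFC fluorescence gave viability.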
HepG2 viability: HepG2 cytotoxicity, counter-screen for TGF-b inhibitors. Potency, µM (highest dose often 46.1 µM), actives largely listed as cytotoxic. hit rate 0.76% among 410,000. HepG2 CAGA-GFP viability, ATP luminescence, 18 h
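HepG2 CAGA-GFP cells (1000/well, DMEM with 1% FBS) received compound, then TGF-beta at 500 pg/mL final, and were incubated 18 hours at 37 degrees C. Viability was read by CellTiter-Glo luminescence. Media-only wells were set as complete cell-killing and DMSO as no toxicity.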
ATXN viability: viability counter-screen for ATXN expression inhibitors; hit rate 0.49% among 400,000; Potency, µM (doses to about 56.7 µM), actives largely listed as cytotoxic; AID 651635; S2 cells (HEK-293 line with an ATXN2-luciferase reporter) viability, CellTiter-Fluor protease fluorescence, 24 h; also: nearly all actives have a fitted effect of over 40% in size
TGFb inhibitor: blocks TGF-b signaling | HepG2 CAGA-GFP TGF-b/SMAD3 reporter, GFP fluorescence, 18 h; TGF-beta stimulated, 500 pg/mL final | Potency, µM (series often up to 46.1 µM), hits mostly inhibitors | hit rate 1.2% among 410,000; also: nearly all actives have a fitted effect of over 65% in size
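Smad-responsive CAGA-GFP expression was quantified in HEPG2 cells exposed to compounds and 500 pg/mL final TGF-beta for 18 h at 37 degrees C; unstimulated wells defined full inhibition.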
DT40 TDP1 no CPT: qHTS for Inhibitors of human tyrosyl-DNA phosphodiesterase 1 (TDP1): qHTS in cells in absence of CPT. DT40 Tdp1-/- hTDP1 cells, no CPT, ATP luminescence, 48 h. Potency, µM (highest dose often 46.2 µM), most hits filed as inhibitors. hit rate 15% among 420,000; also: nearly all actives have a fitted effect of over 55% in size
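Stably hTDP1-transfected Tdp1-null chicken DT40 cells were treated with library compounds minus camptothecin and grown for at least 48 hr at 37 °C, after which cellular ATP was quantified by luminescence.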
DT40 TDP1 CPT: growth inhibition of DT40 Tdp1-/-;hTDP1 cells with camptothecin (screen for TDP1 inhibitors); chicken DT40 Tdp1-/-;hTDP1 cells + 20 nM CPT, ATP luminescence, 48 h; Potency, µM (series often up to 46.2 µM), actives largely listed as inhibitors; hit rate 12% among 420,000; AID 686979; also: nearly all actives have a fitted effect of over 55% in size
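Chicken DT40 Tdp1-/- cells stably complemented with human TDP1 were seeded at 400 cells/well in medium containing 20 nM camptothecin, exposed to pin-transferred compounds, and grown at 37 °C for at least 48 hr. Viability was read as ATP luminescence.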
Of the large screens only hits and unclear results are named; the others gave an inactive call. Sampled rows, rich in hits. Any-hit rate of the full collection: about 17%. Calls follow the shape of the dose curve; as a rule, active = well fitted curve in the direction sought with a large enough effect; inconclusive = small, poorly fitted or top-dose-only effect, or another doubt; inactive = no such curve, though single readings can be large; an effect the other way counts as inactive or inconclusive.

CCCCn1c2nc3ccccc3nc2c2c(=O)n(CCC)cnc21	DT40 TDP1 no CPT inconclusive, DT40 TDP1 CPT inconclusive
CCCC[n+]1c(/C=C/c2c(OC)cc(OC)cc2OC)ccc2ccccc21	DT40 TDP1 no CPT 0.0891µM, DT40 TDP1 CPT 0.316µM (no result: ATXN2 expr inh, ATXN viability)
CCOC(=O)c1c(C)[nH]c(C)c1S(=O)(=O)N1CCCC(C(=O)Nc2cccc(CC)c2)C1 (centres undefined)	TGFb inhibitor inconclusive, DT40 TDP1 no CPT inconclusive, DT40 TDP1 CPT inconclusive
COc1ccc(C2CC(C(F)(F)F)n3nc(C(N)=O)c(Cl)c3N2)cc1OC (centres undefined)	DT40 TDP1 no CPT inconclusive
COc1ccc(-c2noc(N3CCC(C(=O)NCCCN4CC(C)CC(C)C4)CC3)n2)cc1 (centres undefined)	ATXN viability inconclusive, TGFb inhibitor inconclusive, DT40 TDP1 no CPT inconclusive, DT40 TDP1 CPT 3.66µM (no result: ATXN2 expr inh)
O=C(Nc1nc(-c2ccc(S(=O)(=O)N3CCCC3)cc2)cs1)c1ccco1	DT40 TDP1 no CPT 18.4µM, DT40 TDP1 CPT 23.1µM
Cc1ccc(CN2CC(C(=O)N3CCN(c4ccccc4Cl)CC3)CC2=O)cc1 (centres undefined)	ATXN viability inconclusive, TGFb inhibitor inconclusive, DT40 TDP1 no CPT inconclusive, DT40 TDP1 CPT inconclusive
CC(C)[C@H](NS(=O)(=O)c1ccc(Cl)cc1)C(=O)OCC(=O)c1c(N)n(C)c(=O)n(C)c1=O	ATXN viability inconclusive, DT40 TDP1 no CPT 21µM, DT40 TDP1 CPT inconclusive
CC(C)(C)c1ccc(OCCOCCn2c(-c3ccc(Cl)cc3)nc3ccccc3c2=O)cc1	none
OC(c1ccc(F)c(F)c1)c1nc(-c2cc(F)cc(F)c2)cs1 (centres undefined)	none
Cc1ccc(NC(=O)C2(C)CCN2Cc2ccccc2OC(F)F)cc1 (centres undefined)	ATXN viability inconclusive, DT40 TDP1 no CPT inconclusive, DT40 TDP1 CPT inconclusive
Cc1sc2ncnc(N3CCC(C(=O)Nc4nc(-c5ccc(F)cc5)cs4)CC3)c2c1C	TGFb inhibitor inconclusive, DT40 TDP1 no CPT 16µM, DT40 TDP1 CPT inconclusive
Cc1sc2ncnc(NCC(c3ccco3)N(C)C)c2c1C (centres undefined)	DT40 TDP1 no CPT inconclusive
Cc1cc(CN(C)Cc2c(C(=O)N3CCCCCCC3)nc3ccc(Cl)cn23)n[nH]1	none
CC(=O)Nc1ccc(S[C@@H](CCN2CC[C@H](C(C)(C)C)CCC2=O)c2ccccc2)cc1	ATXN2 expr inh inconclusive, ATXN viability 32µM, TGFb inhibitor inconclusive, DT40 TDP1 no CPT 18µM, DT40 TDP1 CPT 21µM
CSc1cccc(NC(=O)COc2ccccc2)c1	DT40 TDP1 no CPT 4.6µM, DT40 TDP1 CPT 8.2µM
c1ccc(C(NCCNC(c2ccccc2)c2ccccc2)c2ccccc2)cc1	TGFb inhibitor inconclusive, DT40 TDP1 no CPT 20.6µM, DT40 TDP1 CPT inconclusive
C=C(c1cn(C(C)=O)c2ccccc12)c1cn(C(C)=O)c2ccccc12	DT40 TDP1 no CPT inconclusive, DT40 TDP1 CPT 23.1µM
COc1ccc(N(C)S(=O)(=O)c2cccc(C(=O)NCC(c3cccs3)N(C)C)c2)cc1 (centres undefined)	DT40 TDP1 CPT inconclusive
Cc1c(Cc2ccc3c(c2)OCO3)sc(NC(=O)C2CC2)c1C(N)=O	DT40 TDP1 no CPT 10µM, DT40 TDP1 CPT 10µM
Cc1ccc(C(=O)N/N=C\c2ccc(-c3ccc([N+](=O)[O-])cc3)o2)cn1	DT40 TDP1 no CPT inconclusive
COc1ccc(-c2ccc(/C=C3\C(=O)N(c4ccccc4)N=C3c3ccccc3)o2)c([N+](=O)[O-])c1	DT40 TDP1 no CPT 21µM, DT40 TDP1 CPT inconclusive
O=C(CSc1ccsc1[N+](=O)[O-])Nc1cc(F)ccc1F	DT40 TDP1 no CPT inconclusive (no result: ATXN2 expr inh)
COc1ccccc1N(C)S(=O)(=O)c1ccc(Cl)c(C(=O)Nc2cccc(C)n2)c1	DT40 TDP1 no CPT 16µM, DT40 TDP1 CPT 18µM
Cc1ccc(N(CC(=O)Nc2cc(C)ccc2C)S(=O)(=O)c2c(C)noc2C)cc1	ATXN2 expr inh inconclusive, ATXN viability inconclusive, TGFb inhibitor inconclusive, DT40 TDP1 no CPT 23µM, DT40 TDP1 CPT inconclusive
CCC(C)CCN1CCN=C1Nc1ccccc1 (centres undefined)	none
CC(C)Cc1ccc(CN2CCCC(NC(=O)CCCN3CCCC3=O)C2)cc1 (centres undefined)	DT40 TDP1 no CPT 21µM, DT40 TDP1 CPT inconclusive (no result: ATXN2 expr inh)
Cc1cccc(-c2noc(-c3ccc(NCc4ccccc4)c([N+](=O)[O-])c3)n2)c1	none
CCCCN(C)C(=O)Cn1c(SCC(=O)Nc2ccc(C)c(C)c2)nc2ccccc21	ATXN viability inconclusive, DT40 TDP1 no CPT 13µM, DT40 TDP1 CPT inconclusive
COc1ccc2c(c1)CC(N1CCN(C)CC1)c1cc(OC)ccc1S2 (centres undefined)	ATXN2 expr inh 28.2µM, HepG2 viability 15.8µM, ATXN viability inconclusive, TGFb inhibitor inconclusive, DT40 TDP1 no CPT inconclusive, DT40 TDP1 CPT inconclusive
CCn1c(N2CCN(CC(=O)Nc3cccc(C)c3C)CC2)nc2ccccc21	DT40 TDP1 no CPT 21µM
Cc1ccc(NC(=O)Cn2c(=O)n(CCCCC(=O)NCc3ccccc3Cl)c(=O)c3ccccc32)cc1	DT40 TDP1 no CPT 23.1µM, DT40 TDP1 CPT inconclusive
CN(Cc1ccccc1F)C(=O)c1ccc(Oc2ccccc2)cc1	TGFb inhibitor inconclusive, DT40 TDP1 CPT inconclusive
COc1ccc(OC)c(C2=NOC(C(=O)Nc3cc(C)nn3-c3ccccc3)C2)c1 (centres undefined)	DT40 TDP1 no CPT inconclusive
CCC(=O)N1c2ccccc2CC1C(=O)NCc1cccc(OC)c1OC (centres undefined)	DT40 TDP1 CPT inconclusive
O=S1(=O)C=C[C@@H](COCc2ccccc2)N1Cc1ccc(Br)cc1	TGFb inhibitor inconclusive, DT40 TDP1 no CPT inconclusive, DT40 TDP1 CPT inconclusive
O=C(N/N=C/c1cccc([N+](=O)[O-])c1)c1cc2ccccc2o1	DT40 TDP1 no CPT 23µM, DT40 TDP1 CPT inconclusive
CCCN(CCC)CCCNC(=O)Cn1ncc2c3ccccc3n(Cc3ccccc3F)c2c1=O	ATXN2 expr inh inconclusive, ATXN viability 14µM, DT40 TDP1 no CPT 23µM, DT40 TDP1 CPT 16µM
Clc1cccc(COn2c(-c3ccc(Cl)cc3Cl)nc3ncccc32)c1	TGFb inhibitor inconclusive, DT40 TDP1 no CPT 21µM, DT40 TDP1 CPT inconclusive
O=[N+]([O-])c1cc(S(=O)(=O)N2CCCC2)ccc1NCCCN1CCOCC1	none
